“And” between values parts separate entries of the source, which are not always exact repeats. Identical values can stand only once. Some structures have more than one record in an assay (separate samples or runs), and their calls can disagree. The source made the active and inactive calls.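 The calls were made as follows: active = mean z-score across replicates of 1.96 or higher in either the MELAS or the Rieske mutant cell line; inactive = the rest.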

A short description of the test: survival rescue of mitochondrial mutant cells in low glucose, primary screen, MELAS cybrids, Rieske KO mouse fibroblasts, CellTiter-Glo (AID 1508586).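 Also: test concentration not given here; z relative to plate mean and SD of compound and empty wells.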 Particulars: MELAS cybrid survival, CellTiter-Glo 48 h, stronger effect = higher value. In general terms: Cellular ATP, detected with luciferase, serves as a proxy for viable cell number.
For `COc1cc(OC)c(C(=O)CCCN2CCCC2)c(OC)c1`, the z-score was -0.379 (inactive) and 0.339 (inactive).

Consider `CC(C)[C@H](N)C(=O)OCCOCn1cnc2c(=O)[nH]c(N)nc21`, for which the z-score is 0.38 (inactive) and 0.156 (inactive).

For the molecule `O=C(NCCO[N+](=O)[O-])c1cccnc1`, the z-score is -0.335 (inactive) and 0.466 (inactive) and -0.214 (inactive).

In the case of `Cn1c(NCCN(CCO)CCCc2ccc([N+](=O)[O-])cc2)cc(=O)n(C)c1=O`, the z-score is 0.423 (inactive) and 0.101 (inactive).

Consider `CCN1CCN(C(=O)N[C@@H](C(=O)N[C@@H]2C(=O)N3C(C(=O)O)=C(CSc4nnnn4C)CS[C@H]23)c2ccc(O)cc2)C(=O)C1=O`, for which the z-score is -0.583 (inactive) and -0.0634 (inactive).

Regarding `CNNCc1ccc(C(=O)NC(C)C)cc1`, the z-score is -0.384 (inactive) and 0.576 (inactive).

As for `O=C(O)/C=C/c1ccc(Cn2ccnc2)cc1`, the z-score was -1.23 (inactive) and 0.348 (inactive).

As for `CCOC(=O)[C@H](CCc1ccccc1)N[C@@H](C)C(=O)N1CCC[C@H]1C(=O)O`, the z-score is -1.03 (inactive) and -0.334 (inactive).

Consider `O=NN(CCCl)C(=O)NC1CCCCC1`, for which the z-score was -0.38 (inactive) and -0.0882 (inactive).

In the case of `COc1ccc(C(=O)CC(=O)c2ccc(C(C)(C)C)cc2)cc1`, the z-score was -0.399 (inactive) and 2 (active).

In the case of `CN(CCOc1ccc(NS(C)(=O)=O)cc1)CCc1ccc(NS(C)(=O)=O)cc1`, the z-score was -0.0974 (inactive) and 0.133 (inactive) and -0.631 (inactive).

The record behind these values is PubChem BioAssay.
